Out of some 6,200 compounds screened, about 2,900 (47%) were called active. Rule as the data show it: active = inhibition above about 50%; inactive = the rest. The set was probably picked from earlier hits. The list shows a part of the results.
Assay: Mycobacterium tuberculosis growth inhibition, primary screen (AID 1259343)
Settings: inhibition: at 10 µM, hits give high values; outcome: 10 uM

SMILES | inhibition
CC(C)Cc1nnc(NC(=O)c2cccc(C#N)c2)s1 | 20.8% (inactive)
O=C1c2cccc3cccc(c23)C(=O)N1CCCCCc1n[nH]c(=S)o1 | 29.7% (inactive)
FC(F)(F)c1ccc(Sc2ncccn2)nc1 | -12% (inactive)
CC(C)Sc1n[nH]c(=S)s1 | -48.8% (inactive)
Cn1c(Sc2ncc(-c3ccc(F)cc3)[nH]2)c(C#N)c(=O)n(C)c1=O | -14.4% (inactive)
CS(=O)c1ccccc1C(=O)OCc1c(Cl)cccc1Cl (stereo unspecified) | 30.8% (inactive)
S=C(Nc1ccc(Cl)cc1)Nc1ccc2cn[nH]c2c1 | 37.2% (inactive)
O=C(CCc1nc2ccccc2s1)N1CCN(Cc2ccc(C(F)(F)F)cc2)CC1 | 88.1% (active)
CCn1nnc2c(N3CCC(Cc4ccccc4)CC3)ncnc21 | 75.6% (active)
O=S(=O)(Nc1ccc(SC(F)F)cc1)c1ccc(F)c(F)c1 | 96.8% (active)
O=C(CCl)N1CCSC1c1ccccc1F (stereo unspecified) | 99.6% (active)
C=CCSc1nnc(-c2cc(Br)ccc2N)c(=O)[nH]1 | 76.5% (active)
COc1cccc(-c2ccccc2NC(=O)C2CCN(Cc3cccc(C)n3)CC2)c1 | 99.6% (active)
O=C1c2ccccc2C(=O)N1CCCCNc1ccc(F)cc1F | 49.6% (inactive)
O=C(CCS(=O)(=O)c1ccc(Cl)cc1)NCCC1=CCCCC1 | 79% (active)
Cc1[nH]c2ccccc2c1N=Nc1ccc2c(c1)OCO2 | 89.7% (active)
Cc1nc(C2(NC(=O)c3ccc4c(c3)OCCCO4)CCCCC2)no1 | 5.32% (inactive)
CN(C)Cc1nc(Cl)c2c3c(sc2n1)CCCCC3 | 69.8% (active)
Cc1ccccc1OCC(=O)N1CCN(c2ncnc3c2nnn3-c2cccc(F)c2)CC1 | 67.9% (active)
Cc1cccc(-c2ccc(NC(=O)C3CCN(C(=O)CC4=CCCCC4)CC3)cc2)c1 | 90.9% (active)
CCOc1ccc(C(=O)Nc2cc(C)nn2-c2nc(C)c(C)c(=O)[nH]2)cc1OCC | 98.7% (active)
C=CCc1cc([N+](=O)[O-])ccc1O | 101% (active)
Cc1nc2scc(-c3cccs3)c2c(=O)n1-n1cccc1 | 87.8% (active)
N#CC(=Cc1cccc2ccccc12)c1ccccn1 | 22.6% (inactive)
COC(=O)C1CCN(C(=O)COc2ccc(OCc3ccccc3)cc2)CC1 | 81.6% (active)
COc1ccc2c(c1)OCC(C(=O)NS(=O)(=O)c1cccs1)C2 (stereo unspecified) | 99.9% (active)

SMILES | inhibition
CC(=O)c1ccc(C(=O)N2CCC(C(=O)Nc3cccc(-c4ccco4)c3)CC2)s1 | 92.1% (active)
COc1ccc(OC)c(C(=O)c2coc3ccc(OC)cc23)c1 | 17.3% (inactive)
Cc1cccc(-c2ccc(NC(=O)C3CCN(Cc4nccs4)CC3)cc2)c1 | 37.9% (inactive)
Cc1c(C(=O)O)cnn1-c1ccc(Br)cc1 | 39.2% (inactive)
COC(=O)C(C)Sc1ncnc2sc(C)c(C)c12 (stereo unspecified) | -21% (inactive)
O=[N+]([O-])c1ccc(Oc2ccc(-c3ccccc3)cc2)cc1 | -41% (inactive)
COc1ccc(NCc2nn(CC(=O)c3ccc(Br)cc3)c3[n+]2CCCCC3)cc1 | 17.7% (inactive)
CN(CC(=O)c1cccc(Br)c1)C1CCCCC1 | 13.2% (inactive)
Brc1ccc(NCc2ccsc2)cc1 | 47.5% (inactive)
N#Cc1ccc(C=Nn2c(-c3ccc(F)cc3)csc2=Nc2cccnc2)cc1 | 97.7% (active)
CCOc1ccc(N=Cc2cccc([N+](=O)[O-])c2)cc1 | 96.3% (active)
Cc1nc(-n2nc(-c3ccco3)cc2NC(=O)C2CC2)[nH]c(=O)c1C | 99.8% (active)
CCCCCSc1n[nH]c(-c2ccc(C)cc2)n1 | 84.7% (active)
Cc1oc(-c2ccc(Cl)cc2)nc1CN(C)Cc1ccc2nonc2c1 | 31.7% (inactive)
Cc1ccn2c(=O)nc(SCc3ccc(C(F)(F)F)cc3)nc2c1 | 22.7% (inactive)
CC(=O)Nc1ccc(-c2csc(NC(=O)C3Cc4ccccc4O3)n2)c(F)c1 (stereo unspecified) | 16.7% (inactive)
CN(Cc1nc(-c2ccc(C(F)(F)F)cc2)no1)CC(O)c1ccccc1 (stereo unspecified) | 84.5% (active)
CS(=O)c1nncn1CC#Cc1ccc(C(F)(F)F)cc1 (stereo unspecified) | 37% (inactive)
C=Cc1ccc(C(=O)N2CCCC(Nc3ccc(F)cc3)C2)cc1 (stereo unspecified) | 75.9% (active)
O=C(c1ccc(-c2ccccc2)cc1)C1CCCN(C(=O)CSc2ncccn2)C1 (stereo unspecified) | 9.54% (inactive)
CC(C)(C)OC(=O)NCC1CCCCN1C(=O)c1cc(-c2ccccc2F)on1 (stereo unspecified) | 14% (inactive)
CCOC(=O)NN=C(C)c1ccc(Cl)s1 | 19.5% (inactive)
c1csc(-c2nc(COc3ccc4c(c3)CCC4)co2)c1 | -21.4% (inactive)
O=S(=O)(Nc1ccc(Br)cc1)c1ccc(Br)s1 | 96.8% (active)
Cc1ccc(C2=NN3C(C2)c2cc(Cl)ccc2OC3c2ccncc2)cc1 (stereo unspecified) | -54.8% (inactive)
Cc1ccc(-c2cnn3c(-n4nc(C)cc4C)cc(C)nc23)cc1 | 47.1% (inactive)

SMILES | inhibition
CCOc1ccc(-n2ccnc(NCc3cccs3)c2=O)cc1 | 71.3% (active)
Cc1ccc(Cc2nnc(SCC(=O)Nc3ccc(OC(F)F)cc3)[nH]c2=O)cc1 | 44.2% (inactive)
O=S(=O)(Nc1ncnc2sc3c(c12)CCC3)c1cccs1 | 101% (active)
CSc1ncc(Cl)c(C(=O)C(C#N)c2nc3ccc(Br)cc3c(=O)[nH]2)n1 (stereo unspecified) | 15.1% (inactive)
COc1ccc(OCCSc2nnc(-c3ccc(OC)c(OC)c3)o2)cc1 | 91.1% (active)
CC(C)C1CC(=NNC(N)=S)C=C2CCCCC21 (stereo unspecified) | 102% (active)
Cc1cc(C)c(CNC(=O)c2ccc3ccccc3n2)c(=O)[nH]1 | 70.6% (active)
CCCCCOc1ccc(Nc2cc(-c3cccc(N)c3)ncn2)cc1 | 5.27% (inactive)
CC(=O)c1ccc(OC(=O)COc2cccc(OCCC(C)C)c2)cc1 | 67.6% (active)
CN(Cc1ccc2nsnc2c1)Cc1nc(-c2ccc3c(c2)OCO3)no1 | 84.1% (active)
CS(=O)(=O)Nc1ccc([N+](=O)[O-])cc1Oc1ccccc1 | 24.9% (inactive)
N#CC(C#N)=NNc1ccccc1 | -41.6% (inactive)
COc1cc(/C=C/C(=O)Nc2cc(C)nn2-c2nc(C)c(C)c(=O)[nH]2)cc(OC)c1OC | 99.5% (active)
CC(C)c1cccc(-c2nc3c(NCCc4ccncc4)nccc3[nH]2)c1 | 51.9% (active)
CCC(CC)C(=O)Nc1cc(-c2cccs2)nn1-c1nc(C)c(C)c(=O)[nH]1 | -21.5% (inactive)
COc1ccc(C(=O)Nc2cnn(C(C)(C)C)c2)c(O)c1 | -6.01% (inactive)
CNC(=O)C1Sc2nc3scc(-c4ccccc4)c3c(=O)n2N=C1C (stereo unspecified) | 41.4% (inactive)
O=C1C=C(O)c2ccccc2C1=O | 53.8% (active)
CN(Cc1cccc(C(=O)Nc2cn(C)nn2)c1)CC1Cc2ccccc2O1 (stereo unspecified) | 86.5% (active)
O=S(=O)(Nc1ccc(Cl)c(Cl)c1)c1cccs1 | 20.9% (inactive)
CN(Cc1ccccc1C#N)c1ccc2ccccc2c1 | 30.3% (inactive)
CCCOc1ccc(F)cc1-c1cc(C(=O)NC2CCCCC2)[nH]n1 | 28% (inactive)
CC1CC(C)CN(S(=O)(=O)NCc2cc3ccccc3[nH]2)C1 (stereo unspecified) | 27.9% (inactive)
COc1ccccc1Nc1ncc([N+](=O)[O-])cc1[N+](=O)[O-] | 101% (active)
c1cc(NC2CCCCCCC2)cc(-c2cnco2)c1 | 71.3% (active)
N#CC(c1ccccc1)c1cnn(-c2ccccc2)c(=O)c1Cl (stereo unspecified) | 101% (active)

SMILES | inhibition
CN(Cc1ccc(-c2ccc(Cl)cc2)o1)C(=O)CCl | 90.9% (active)
Cc1cccc(OCC(=O)NC(C)c2cc3ccccc3o2)c1C (stereo unspecified) | 83.5% (active)
CCCc1cc(=O)n2[nH]cc(-c3ccccc3)c2n1 | 11.4% (inactive)
CC(C)(C)C(=O)COC(=O)CNC(=O)c1ccccc1 | 93.8% (active)
CCc1nn2c(NCCOC)cc(C)nc2c1-c1ccccc1 | 32.2% (inactive)
Cc1ccc(-c2c[nH]n3c(=O)cc(C(C)(C)C)nc23)cc1 | 98.8% (active)
CC1CCC(C(C)C)C(OC(=O)Cn2c(-c3ccccc3)[n+](C)c3ccccc32)C1 (stereo unspecified) | 36.3% (inactive)
C=CCN=c1scc(-c2ccc(Br)cc2)n1N=Cc1cccnc1 | -5.61% (inactive)
CCCc1cc(=O)[nH]c(-n2nc(C)cc2NC(=O)Cc2ccc(OC)c(OC)c2)n1 | 98.9% (active)
CCOc1ccccc1N=Cc1c(C)c(C#N)c2[nH]c3ccccc3n2c1=O | 1.57% (inactive)
O=[N+]([O-])c1cc(Cl)ccc1Oc1ccc2ccccc2c1 | 77.2% (active)
CN(Cc1nc(-c2ccccc2)no1)Cc1ccnc2ccccc12 | -26.1% (inactive)
COc1ccc(F)cc1-c1csc(-c2ccc(NC(=O)C3CC3)cc2)n1 | 71.9% (active)
CC(C)c1ccc(-n2nnnc2SC(C)c2nnc(-c3ccc([N+](=O)[O-])cc3)o2)cc1 (stereo unspecified) | 18.5% (inactive)
C=CCSc1nnc(Nc2ccc(Oc3ccccc3)cc2)s1 | inactive
O=S(=O)(Nc1cc2c(cc1Cl)OCO2)c1ccc(Cl)s1 | 101% (active)
Cc1cc(NC(=O)CSc2nc3ccccc3c(=O)n2C2CCCC(C)C2C)on1 (stereo unspecified) | 9.06% (inactive)
CCCc1cc(=O)[nH]c(-n2nc(C)cc2NC(=O)c2cccc3ccccc23)n1 | 102% (active)
Cc1cccc(NC(=O)c2cc(Oc3ccc([N+](=O)[O-])cc3F)n(C)n2)c1 | 35.6% (inactive)
CC(C)(CNC(=O)C1Cc2cc(F)ccc2O1)C1CCCCO1 (stereo unspecified) | 14.4% (inactive)
Cc1ccc(Cn2ncc3c(N4CCC(C)CC4)ncnc32)cc1 | 25.7% (inactive)
COc1ccc(N=c2scc(-c3cc4ccccc4o3)n2CC2CCCO2)cc1 (stereo unspecified) | 77% (active)
CCOC(=O)C(C)Sc1ncnc2c1nnn2-c1ccc(F)cc1 (stereo unspecified) | 60% (active)

Reference: PubChem BioAssay AID1259343 (VanderVen Lab, College of Veterinary Medicine, Cornell …, 2017)
